HSV replic up: HSV replication enhancement. hit rate 0.005% among 220,000. HSV replication augmentation in cells, fold increase. maximum fold increase; in the data active = maximum fold increase above about 1.5; inconclusive = no clear call, values can overlap the other calls; tested in PC3 cells
Arbovirus inh: blocks arbovirus infection; inhibition, % at 10 µM; hit rate 0.37% among 200,000; arbovirus infection cell-based antiviral screen; in the data active = inhibition above about 30%
Cl transport mod: modulates chloride dependent transport by human KCC2; Q9H2X9; KCC2 cells, thallium flux FluoZin-2 fluorescence; B-score of Tl+ flux slope (higher = more flux/activation; lower = inhibition) at 10 µM; hit rate 2.2% among 190,000;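 active = thallium flux slope and its plate-corrected score both differing from the plate sample mean at a set confidence after two filtering rounds, in either direction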;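 note: slope of fluorescence scaled to starting intensity during 10 to 20 s after thallium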
Target sequence (Q9H2X9 whole entry, looked up): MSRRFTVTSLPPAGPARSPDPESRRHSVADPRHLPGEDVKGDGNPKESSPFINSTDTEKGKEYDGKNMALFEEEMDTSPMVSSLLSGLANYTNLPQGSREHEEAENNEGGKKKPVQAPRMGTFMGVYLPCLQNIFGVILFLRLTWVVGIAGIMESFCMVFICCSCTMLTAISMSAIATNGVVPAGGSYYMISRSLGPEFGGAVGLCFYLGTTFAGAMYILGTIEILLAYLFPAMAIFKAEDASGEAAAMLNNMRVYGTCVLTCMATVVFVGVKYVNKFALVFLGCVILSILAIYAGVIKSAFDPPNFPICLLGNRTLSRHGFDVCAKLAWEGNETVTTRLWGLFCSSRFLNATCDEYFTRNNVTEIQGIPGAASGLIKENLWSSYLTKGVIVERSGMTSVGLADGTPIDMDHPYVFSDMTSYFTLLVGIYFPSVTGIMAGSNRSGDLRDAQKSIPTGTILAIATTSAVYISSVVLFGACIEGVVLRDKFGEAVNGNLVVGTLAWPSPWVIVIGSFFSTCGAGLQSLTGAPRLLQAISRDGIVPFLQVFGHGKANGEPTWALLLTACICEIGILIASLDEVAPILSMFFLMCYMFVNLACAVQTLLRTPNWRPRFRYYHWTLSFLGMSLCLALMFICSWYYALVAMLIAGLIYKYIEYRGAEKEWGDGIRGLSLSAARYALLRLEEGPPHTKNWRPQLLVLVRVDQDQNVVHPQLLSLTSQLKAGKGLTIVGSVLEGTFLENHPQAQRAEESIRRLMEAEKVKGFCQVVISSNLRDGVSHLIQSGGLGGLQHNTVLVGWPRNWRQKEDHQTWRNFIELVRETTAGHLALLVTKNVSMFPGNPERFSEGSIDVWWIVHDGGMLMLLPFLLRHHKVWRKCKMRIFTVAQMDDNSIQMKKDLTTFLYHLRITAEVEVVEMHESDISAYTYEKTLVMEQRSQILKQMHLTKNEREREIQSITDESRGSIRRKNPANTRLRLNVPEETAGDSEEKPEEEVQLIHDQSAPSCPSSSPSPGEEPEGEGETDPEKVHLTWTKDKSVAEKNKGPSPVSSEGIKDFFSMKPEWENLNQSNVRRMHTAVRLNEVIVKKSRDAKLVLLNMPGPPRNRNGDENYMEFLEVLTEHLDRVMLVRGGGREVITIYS
Measles CPE: protection of cells from measles virus; Measles virus-infected cells, CPE protection, absorbance; protection (pct of control), % at 4 µM; hit rate 1.5% among 140,000; in the data active = protection mostly above about 24%, no sharp cut-off; inactive = mostly below about 26%
ROMK primary: modulators of human ROMK potassium channel; hit rate 2% among 130,000; Tet-inducible ROMK, thallium flux fluorescence; actives lie on both sides; P48048; B-score at 10 µM; AID 1918;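 active = signal ratio slope over the read window, or its plate-corrected B-score, at least 3 SD from the plate mean, either direction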;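 note: B-score of the F/F0 ratio slope over 7 to 12 s after thallium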
KCC2 secondary: KCC2 (human) modulation, secondary assay. hit rate 15% among 3,700. shares compounds with Cl transport mod. AID 1713. normalised thallium flux (F/F0 slope) at 10 µM. HEK293-KCC2, thallium flux, FluoZin2 fluorescence; active compounds read high;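 active = thallium flux slope above the same plate's solvent-only control mean plus 3 SD; inconclusive = the two replicate wells disagree; inactive = no significant difference from solvent-only control wells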
KCC2 bumet counter: thallium flux persisting under bumetanide in KCC2 cells, counter-screen secondary assay; shares compounds with Cl transport mod; hit rate 49% among 3,700; HEK293-KCC2 + bumetanide/ouabain, thallium flux FluoZin2; active compounds read high; normalized thallium flux at 10 µM;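 active = thallium entry rate above the same plate's blocked-transporter control wells by more than 3 SD; inconclusive = the two repeat wells disagree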;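 note: raw slope of fluorescence over initial fluorescence between 10 and 20 s after thallium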
KCC2 sec2: KCC2 (human) modulation, second secondary assay; hit rate 23% among 3,700; normalized thallium flux at 10 µM; shares compounds with Cl transport mod; HEK293-KCC2, thallium flux FluoZin2 fluorescence; actives lie on both sides; F/F0 rise rate, 10–20 s post-thallium;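 active = thallium flux slope more than 3 SD above or below the plate's solvent-only control mean, mostly below; inconclusive = the two repeat wells disagreed; inactive = no significant shift from solvent-only controls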
HEK293 Tl flux: counter-screen for KCC2 modulators: effect in parental HEK293 cells. thallium flux rate (normalised fluorescence) at 10 µM. AID 1716. thallium flux FluoZin2, ouabain; baseline-ratio fluorescence slope, 10–20 s after thallium. hit rate 46% among 3,700. shares compounds with Cl transport mod;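 active = thallium flux rate significantly above the same plate's solvent-only control wells, beyond their mean plus 3 SD; inconclusive = the two replicate wells gave conflicting results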
KCC2 retest ouab: confirmation of human KCC2 modulators with ouabain. shares compounds with Cl transport mod. HEK293-KCC2, thallium flux FluoZin2 fluorescence; bidirectional: low = inhibitor, high = activator. raw Tl+ flux slope (below DMSO = inhibition, above = activation) at 10 µM. hit rate 48% among 3,700. AID 1717;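 active = thallium flux slope beyond 3 SD from same-plate DMSO control mean in most replicates, usually higher, sometimes lower; inconclusive = repeat tests gave conflicting results; inactive = no significant difference from controls in most replicates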;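 note: slope of initial-normalized fluorescence between seconds 10 and 20 after thallium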
HEK counter2: parental HEK flux effect, counter-screen 2. shares compounds with Cl transport mod. HEK293 parental, thallium flux FluoZin-2 fluorescence slope. thallium flux slope at 10 µM. hit rate 33% among 3,700. AID 1718;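 active = thallium flux slope above the same plate's solvent-control mean plus 3 SD in both duplicate wells; inconclusive = duplicate wells that disagreed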;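 note: run without ouabain in cells lacking the KCC2 cotransporter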
Large screens that a line does not name were inactive (follow-up assays come after a bar, where shown). Most compounds without a hit are left out; they make up all but 4% or so of the library.

O=[N+]([O-])c1cc(C(F)(F)F)cc([N+](=O)[O-])c1Sc1n[nH]c(C(F)(F)F)n1	none (no result: Arbovirus inh, Measles CPE, ROMK primary)
COc1ccc(CNC(=O)CSc2nc3cccnc3s2)cc1	none (no result: Arbovirus inh, Cl transport mod, Measles CPE, ROMK primary)
S=c1[nH]nc(C2CCCCC2)n1/N=C/c1cccs1	Cl transport mod 6.1 (no result: HSV replic up, ROMK primary) | KCC2 secondary 0.013 | KCC2 bumet counter 0.065 | KCC2 sec2 inactive | HEK293 Tl flux 0.023 | KCC2 retest ouab inconclusive | HEK counter2 inconclusive
O=[N+]([O-])c1cc(Cl)c(O)c2ncccc12	Cl transport mod 4.5 (no result: Measles CPE) | KCC2 secondary 0.013 | KCC2 bumet counter 0.016 | KCC2 sec2 inactive | HEK293 Tl flux 0.011 | KCC2 retest ouab inconclusive | HEK counter2 inconclusive
CC(=O)NC1=NN(C(C)=O)C2(S1)C(=O)N(C(C)C)c1ccc(C)cc12 (stereo unspecified)	none (no result: Cl transport mod) | KCC2 secondary inactive | KCC2 bumet counter inactive | KCC2 sec2 inactive | HEK293 Tl flux inactive | KCC2 retest ouab inactive | HEK counter2 inactive
COc1cccc(C(=O)N2CCN=C2SC)c1	none (no result: Measles CPE)
O=C(O)/C=C/c1cn(Cc2ccccc2)nc1-c1ccc(Cl)cc1	Cl transport mod -4.74 (no result: Measles CPE) | KCC2 secondary inconclusive | KCC2 bumet counter inactive | KCC2 sec2 inconclusive | HEK293 Tl flux inactive | KCC2 retest ouab 0.0121 | HEK counter2 inactive
O=C(O)/C=C/c1cn(Cc2ccccc2Cl)nc1-c1ccccc1	Cl transport mod -5.08 (no result: Arbovirus inh, Measles CPE, ROMK primary) | KCC2 secondary inactive | KCC2 bumet counter inactive | KCC2 sec2 0.0237 | HEK293 Tl flux inactive | KCC2 retest ouab 0.0115 | HEK counter2 inactive
O=C(c1cc(COc2ccc(F)cc2Cl)on1)N1CCC(c2ccncc2)CC1	Cl transport mod -6.27 (no result: Measles CPE) | KCC2 secondary inactive | KCC2 bumet counter inactive | KCC2 sec2 inactive | HEK293 Tl flux inactive | KCC2 retest ouab 0.0143 | HEK counter2 inactive
CNC(=S)N/N=C(\C)c1cccc(C(F)(F)F)c1	Cl transport mod 4.2 (no result: Measles CPE) | KCC2 secondary inconclusive | KCC2 bumet counter 0.033 | KCC2 sec2 inactive | HEK293 Tl flux 0.013 | KCC2 retest ouab inconclusive | HEK counter2 0.012
COc1ccc(CCC(=O)N/N=C\c2cccs2)cc1	none (no result: Measles CPE)
O=C(Nc1nnc(COc2ccccc2F)s1)Nc1ccccc1F	Cl transport mod 2.58 (no result: Arbovirus inh, Measles CPE, ROMK primary) | KCC2 secondary inactive | KCC2 bumet counter inactive | KCC2 sec2 inactive | HEK293 Tl flux inactive | KCC2 retest ouab inactive | HEK counter2 inactive
O=C(c1cc(COc2ccc(F)cc2Cl)on1)N(Cc1ccncc1)CC1CCCO1 (stereo unspecified)	none (no result: Cl transport mod, Measles CPE, ROMK primary)
O=C1C2Sc3[nH]c(=O)sc3C(c3ccccc3)C2C(=O)N1c1ccc(Cl)cc1 (stereo unspecified)	Cl transport mod -9.8 (no result: ROMK primary) | KCC2 secondary inactive | KCC2 bumet counter 0.013 | KCC2 sec2 0.024 | HEK293 Tl flux 0.01 | KCC2 retest ouab 0.011 | HEK counter2 inactive
CC(=O)/C(=N/Nc1ccccc1[N+](=O)[O-])N1CCCc2ccccc21	none (no result: Arbovirus inh, Measles CPE, ROMK primary)
Fc1cccc2sc(Nc3nc4c(F)cccc4s3)nc12	Cl transport mod 18 | KCC2 secondary inconclusive | KCC2 bumet counter 0.036 | KCC2 sec2 inactive | HEK293 Tl flux 0.052 | KCC2 retest ouab 0.034 | HEK counter2 inconclusive
CCn1c(SCc2ccc(F)cc2)nnc1-c1nn(-c2ccccc2)ccc1=O	Measles CPE 55 (no result: ROMK primary)
CCn1c(=N)n(CC(O)COc2cccc(C)c2)c2ccccc21 (stereo unspecified)	none
CCCCc1c(C)nc2cc(-c3ccco3)[nH]n2c1=O	Cl transport mod 4.5 (no result: Arbovirus inh, Measles CPE, ROMK primary) | KCC2 secondary inactive | KCC2 bumet counter 0.014 | KCC2 sec2 inactive | HEK293 Tl flux 0.013 | KCC2 retest ouab inconclusive | HEK counter2 0.015
O=C(OCC(=O)N1CCN(C(=O)c2ccco2)CC1)c1sc2ccccc2c1Cl	Cl transport mod -3.96 (no result: ROMK primary) | KCC2 secondary inactive | KCC2 bumet counter inconclusive | KCC2 sec2 inconclusive | HEK293 Tl flux inactive | KCC2 retest ouab inactive | HEK counter2 inactive
O=C(Nc1ccc(C(=O)O)cc1)/C(=C\C=C\c1ccccc1)NC(=O)c1ccc(Br)cc1	none (no result: Measles CPE)
FC(F)c1nc2ccccc2[nH]1	none (no result: Measles CPE, ROMK primary)
COc1cccc(COc2ccc3c(C)c(Cc4ccccc4)c(=O)oc3c2)c1	none (no result: Arbovirus inh, Cl transport mod, Measles CPE, ROMK primary)
COc1ccc(-n2cccc2C=O)cc1	none
CCOC(=O)CC1C(=O)NCCN1c1nc2ccc(C)cn2c(=O)c1/C=C1\SC(=S)N(CC(C)C)C1=O (stereo unspecified)	Cl transport mod -5.2 (no result: HSV replic up, Arbovirus inh, Measles CPE, ROMK primary) | KCC2 secondary 0.0035 | KCC2 bumet counter 0.00041 | KCC2 sec2 0.014 | HEK293 Tl flux 0.0033 | KCC2 retest ouab 0.0071 | HEK counter2 0.0049
CCn1c(NC(=O)Nc2cccc(C)c2C)cc2sccc21	none (no result: HSV replic up, ROMK primary)
CC1(CCc2ccccc2)NC(=O)N(Cc2nnc(-c3ccccc3Br)o2)C1=O (stereo unspecified)	none (no result: Cl transport mod) | KCC2 secondary inactive | KCC2 bumet counter inactive | KCC2 sec2 0.024 | HEK293 Tl flux inactive | KCC2 retest ouab 0.016 | HEK counter2 inactive
CCOc1cc(CNc2ccc(N3CCCC3)cc2)cc(Cl)c1OC	none
COc1cc(-c2nc(CN3CCCCC3CCNC(C)=O)c(C)o2)ccc1F (stereo unspecified)	none (no result: Arbovirus inh, Measles CPE, ROMK primary)
CC(C)(C)c1ccc(OCC(O)CN(CCO)CC(O)Cn2ccc3ccccc32)cc1 (stereo unspecified)	none (no result: ROMK primary)
Cc1ccc(C(=O)N/N=C/c2ccc([N+](=O)[O-])s2)cc1	Cl transport mod 6.61 (no result: ROMK primary) | KCC2 secondary inactive | KCC2 bumet counter 0.0153 | KCC2 sec2 inactive | HEK293 Tl flux 0.0157 | KCC2 retest ouab inconclusive | HEK counter2 inconclusive
Cc1cc(Br)ccc1-n1[nH]c(C)c(C=Nc2cccc3nsnc23)c1=O	Cl transport mod 16 (no result: Measles CPE) | KCC2 secondary inactive | KCC2 bumet counter 0.043 | KCC2 sec2 inactive | HEK293 Tl flux 0.017 | KCC2 retest ouab 0.04 | HEK counter2 inconclusive
CCOc1ccc(C(=O)N/N=C/c2c(C)[nH]c(=O)[nH]c2=O)cc1	none (no result: Arbovirus inh, Measles CPE)
Cc1cccc(C(=O)NNC(=O)c2ccc(-c3ccccc3)cc2)c1	none (no result: Cl transport mod, ROMK primary)
C[n+]1nc(Nc2cccc3ccccc23)sc1-c1ccc(C(=O)O)cc1	none (no result: Arbovirus inh, Measles CPE, ROMK primary)

Source: PubChem BioAssay
